Measured values: PubChem BioAssay

test: TLR3 IRF3 reporter activation blockers – cell-based, poly I:C stimulus, luciferase, 10K MLSCN set, primary screen (AID 602277); conditions: HEK293-TLR3 RL24 IRF3 luciferase reporter, at 10 µM, stronger effect = higher value;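 active = inhibition of the reporter signal at or above 50%; inactive = inhibition below 50%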

inhibition, inactive:
COc1ccc(C2CC(c3ccc(Cl)cc3)Nc3nc(NC(=O)c4ccco4)nn32)cc1 (stereo unspecified) 24.6%, CCn1nccc1C(=O)Nc1nccs1 9.69%, FC(F)(F)c1nnc2ccc(NCn3nnc4ccccc43)nn12 3.14%, O=C(NC(C(=O)c1ccccc1)n1ccc(=O)[nH]c1=O)c1ccccc1 (stereo unspecified) 12%, COc1ccc(N2C(=O)C(Cl)=C(Nc3c(C)n(C)n(-c4ccccc4)c3=O)C2=O)cc1 12.3%, Cc1cc(C)nc(N2CCCC(C(=O)Nc3nc4ccc(S(C)(=O)=O)cc4s3)C2)n1 (stereo unspecified) 11.5%, CCc1nnc(NC(=O)c2ccc(S(=O)(=O)NC3CCCCC3)cc2)s1 -17.5%, CC(C)C(=O)Nc1cccc(NC(=O)c2cccnc2)c1 -11.4%, CCn1c(Cc2ccccc2)nnc1SCC(=O)Nc1nc2ccccc2s1 17.4%, S=c1[nH]c2ccc(Cl)cc2[nH]1 33.3%, CCOc1ccc2nc(SCC#N)c(C#N)cc2c1 -93.9%, Cc1nc(C)c(C(=O)OCC(=O)N2CCN(c3ccccc3)CC2)s1 5.6%, COc1ccc(C(NC(=O)c2ccco2)c2ccc(OC)c(OC)c2)cc1 (stereo unspecified) 18.1%, Cc1nn(-c2ccccc2)c2c1C(c1c(C)[nH]c(C#N)c1C)C(C#N)=C(N)O2 (stereo unspecified) 13%, CCOC(=O)N1CCN(C(=O)C2c3cc(OC)c(OC)cc3C(=O)N3CCc4ccccc4C23)CC1 (stereo unspecified) 13.6%, CN1CCN(S(=O)(=O)c2ccc(Sc3nnc(-c4cccs4)n3-c3ccccc3)nc2)CC1 4.54%
